# High-throughput results as filed in PubChem.
# The list is not random: actives were taken first. Their share in the collection is about 11%.
# HPGD block: inhibitors of human 15-hydroxyprostaglandin dehydrogenase (HPGD); AID 894; 4.3% of 150,000 active; Potency, µM, without a hit: at the highest dose activity change, negative = inhibition, actives largely listed as inhibitors; purified HPGD, NADH fluorescence kinetic, PGE2 substrate; P15428; active = well fitted inhibition curve with a large enough effect, not every such curve was filed as active; inconclusive = small, poorly fitted or top-dose-only effect, or another doubt; inactive = no such curve, though single readings can be large or run the other way; note: potency is the fitted concentration of half-maximal effect
# Target sequence (P15428 whole entry, looked up): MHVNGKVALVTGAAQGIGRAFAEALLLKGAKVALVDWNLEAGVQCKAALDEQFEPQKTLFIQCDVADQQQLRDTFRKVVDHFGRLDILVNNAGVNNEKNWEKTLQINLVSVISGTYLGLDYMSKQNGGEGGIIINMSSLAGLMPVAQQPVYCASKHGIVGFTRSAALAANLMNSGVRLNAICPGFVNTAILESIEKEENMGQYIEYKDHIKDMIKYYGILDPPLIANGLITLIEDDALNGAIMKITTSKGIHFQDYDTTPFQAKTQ
#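 20 nM HPGD preincubated 15 min at room temperature with compound in 50 mM Tris-HCl pH 8, 0.01% Tween 20. Started with 1 mM NAD+ and 30 uM prostaglandin E2; NADH fluorescence (360/450 nm) read 5 times over 30-s intervals, last minus first.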
# 12-hLO inh: 12-hLO (ALOX12) enzyme inhibition; Potency, µM (titrated, usually from 57.1 µM), for the others: at the highest dose activity change, negative = inhibition, usual class: inhibitors; purified 12-hLO, xylenol orange hydroperoxide absorbance; 0.12% of 150,000 active; note: potency is the fitted concentration of half-maximal effect; nearly all actives have a fitted effect of over 55% in size
#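 Hydroperoxide formation by human 12-lipoxygenase from 40 uM arachidonic acid was followed colorimetrically via ferric-xylenol orange complex, using the 573/405 nm absorbance ratio. Enzyme concentration was 150 nM, with 30 min reaction at room temperature.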
# IMPase Li inh: IMPase inhibition in cells with lithium potentiation. CHO-M1 cells, IP1 TR-FRET (IP-One), carbachol + lithium. 0.35% of 210,000 active. Potency, µM (top dose mostly 59.4 µM), for inactives: at the top dose activity, negative = IMPase inhibition, actives largely listed as inhibitors;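 note: IP1 builds up when IMPase is blocked and the TR-FRET signal falls; potency is the fitted concentration of half-maximal effect; plate controls were basal vehicle for no effect and high inhibitor control for full effect; nearly all actives have a fitted effect of over 50% in size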
#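 Concentration–response in CHO-M1 cells, lithium-potentiated; 30 min at 37C. IP1 detected by competitive TR-FRET after 10 min lysis at RT. Hill-fitted AC50.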
# IMPase inh: IMPase inhibition in cells; P97697; CHO-M1 cells, IP1 accumulation, HTRF TR-FRET ratio; inhibition (IP1 accumulation), % at 46.1 µM; 120,000 tested, under 10 active; AID 901; active = well fitted curve in the direction sought with a large enough effect in the signal ratio, not every such curve was filed as active; inconclusive = small, poorly fitted or top-dose-only effect, or a change in a side signal; inactive = no such curve, though single readings can be large or run the other way; the % refers to the signal ratio;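 note: cells stimulated with carbachol in lithium chloride buffer; plate controls were DMSO basal wells for no effect and reference inhibitor wells for full effect; higher means more IMPase inhibition seen as more IP1 and lower FRET ratio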
#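 Cellular IMPase inhibition is scored as a rise in cytosolic IP1, detected by competitive TR-FRET between d2-labelled IP1 and a europium anti-IP1 antibody. M1-expressing CHO cells were stimulated with carbachol for 30 min at 37C, with lithium (50 mM LiCl) present in the buffer.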
# PNC assembly inh: inhibitors of perinucleolar compartment assembly. 3.1% of 140,000 active. PC3M PTB-GFP, PNC prevalence imaging, 16 h; active compounds read low. activity change (PNC), negative = inhibition, % at 10 µM. AID 2417;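 active = readout at or below -70, meaning at least 70% loss of cells showing the perinucleolar compartment, a nuclear body marking cancer cells; inconclusive = readout between -30 and a set limit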;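 note: plate controls were DMSO wells for no effect and camptothecin positive control wells for full effect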
#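 Compounds are pinned in duplicate onto adhered PC3M cells stably expressing GFP-tagged PTB and incubated 16 h at 37 C. Cells are then fixed, nuclei stained with Hoechst, and PNC-positive cells counted.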
# ALDH1A1 inh: ALDH1A1 (human) enzyme inhibition | Purified ALDH1A1, NADH fluorescence, propionaldehyde substrate | Potency, µM (titrated, usually from 75.3 µM), for inactives: at the highest dose activity, negative = inhibition, usual class: inhibitors | 7.3% of 220,000 active | AID 1030; active = well fitted inhibition curve with a large enough effect, not every such curve was filed as active; inconclusive = small, poorly fitted or top-dose-only effect, or another doubt; inactive = no such curve, though single readings can be large or run the other way;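 note: potency is the fitted concentration of half-maximal effect; plate controls were no enzyme wells and a reference inhibitor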
# Target sequence (P00352 whole entry, looked up): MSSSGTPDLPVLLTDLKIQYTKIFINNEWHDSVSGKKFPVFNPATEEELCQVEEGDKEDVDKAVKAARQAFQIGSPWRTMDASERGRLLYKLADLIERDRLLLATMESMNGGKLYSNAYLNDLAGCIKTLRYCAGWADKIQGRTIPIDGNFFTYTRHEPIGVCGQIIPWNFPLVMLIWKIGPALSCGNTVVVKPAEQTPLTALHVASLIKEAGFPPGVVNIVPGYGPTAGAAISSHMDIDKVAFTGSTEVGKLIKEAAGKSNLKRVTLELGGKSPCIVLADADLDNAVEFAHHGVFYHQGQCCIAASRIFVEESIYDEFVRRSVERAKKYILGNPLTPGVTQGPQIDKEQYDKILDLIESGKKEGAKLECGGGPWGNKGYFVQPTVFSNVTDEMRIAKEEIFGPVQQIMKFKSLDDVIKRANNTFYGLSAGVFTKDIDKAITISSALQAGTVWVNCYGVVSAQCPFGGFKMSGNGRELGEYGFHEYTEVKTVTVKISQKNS
# Starred values were filed as active, the others as inactive; u = inconclusive; x = not tested or not shown; ! = not active in a repeat; [ ] = another dose, or the depositor's remark. Unless noted, calls come from the whole dose curve; as a rule, active = well fitted curve in the direction sought with a large enough effect; inconclusive = small, poorly fitted or top-dose-only effect, or another doubt; inactive = no such curve, though single readings can be large; an effect the other way counts as inactive or inconclusive. Unless noted, % is set by controls: 0 for no effect and ±100 for the full control effect.
SMILES,HPGD block,12-hLO inh,IMPase Li inh,IMPase inh,PNC assembly inh,ALDH1A1 inh
CCc1c(C)sc(NC(=O)CSc2nc3c(c(C(F)(F)F)n2)CCc2ccccc2-3)c1C#N,22µM*,-3%,u,-10[1.84 µM],-29,22µM*
O=C(C[N+]1(CC#Cc2ccccc2)CCCCC1)c1ccccc1,x,x,25%,x,x,8.9µM*
O=C(CSc1nc2ccccc2c(=O)[nH]1)N1CCCCC1,16µM*,-4%,6%[38.3 µM],9,41,u
CN(C(=O)c1ccc2c(=O)n3c(nc2c1)CCCCC3)c1ccccc1,-15%,-3%,7%,6,-100*,6%
O=C(CSc1ncc(-c2ccccc2)[nH]1)Nc1cccc(C(F)(F)F)c1,x,x,x,12,x,x
CC(C)CCNC(=S)Nc1ccccn1,-7%,u,9%,x,u,6.3µM*
CC(=O)C1C(=O)CC(C)(O)C(C(C)=O)C1c1ccc(N(C)C)cc1 (stereo not drawn),0%,-11%,29%[38.3 µM],-8,u,3.2µM*
Cc1ccc(-c2nnc(SCC(=O)N3CCCC3)o2)cc1C,-27%,-2%,-20%[38.3 µM],-12,15,u
CCOc1ccc(C(=O)NC(=S)Nc2ccc(N3CCCCC3)cc2)cc1[N+](=O)[O-],32µM*,-1%,5%,x,39,11µM*
C=CCN(CC=C)C(=S)NC(=O)Cc1cccc2ccccc12,x,x,6%,x,x,19µM*
CC/C=C\C/C=C\C/C=C\CCCCCCCC(=O)O,-3%,-5%[0.00818 µM],30%,-1,x,10µM*!
CCN1C(=O)c2cccc3c(NC(=O)c4ccccc4)ccc1c23,-10%,5%,14%,3,u,u
COc1cccc(Nc2ncc3ncc(=O)n(C[C@H]4CCCO4)c3n2)c1,x,x,0%,x,x,-12%
Clc1ccc(-c2nnc3n2CCCCC3)cc1,16µM*,4%,-9%[38.3 µM],-4,u,-1%
CCOC(=O)c1c(-c2ccc(C)o2)csc1NC(=O)CSc1nncs1,20µM*,u,8%[38.3 µM],8,u,11µM*
COC(=O)[C@@]1(Cc2ccc(OC)cc2)[C@H]2c3cc(C(=O)N(C)C)n(Cc4ccccc4)c3C[C@H]2CN1C(=O)c1ccccc1,-3%,-5%,5%,x,x,-1%
CC1(C)S[C@H]2C(NC(=O)[C@@H](N)c3ccc(O)cc3)C(=O)N2[C@@H]1C(=O)O (stereo partly drawn),-8%,-1%,9%,x,x,4%
CCO[P@]1(=O)OC[C@@H]2O[C@H](n3cnc4c(N)ncnc43)[C@H](O)[C@@H]2O1,-3%,-3%[11.4 µM],6%,x,x,5%[13.5 µM]
COc1ccc(Cn2nnnc2C(c2cccs2)N2CCSCC2)cc1 (stereo not drawn),-6%,-1%,2%[38.3 µM],2,u,-15%
Cc1ccc(S(=O)(=O)N=Nc2c(O)[nH]c3cc(O)c(C(=O)O)cc23)cc1,-8%,-3%[11.4 µM],2%,x,x,7%[13.5 µM]
O=S(=O)(NC1CCc2ccccc21)c1ccc(S(=O)(=O)N2CCCC2)cc1 (stereo not drawn),-7%,-4%,24%[38.3 µM],13,-8,14µM*
O=C(c1ccco1)N1CCC2(CC1)CCN(c1ccc(-c3ccccc3)cc1)CC2,-9%,-1%,8%,x,x,-5%
CC(C)(C)Nc1oc(-c2ccccc2)nc1-c1ccccc1,-8%,5%,14%,x,x,-2%
c1ccc(N2CCN(c3nnnn3-c3ccccc3)CC2)cc1,-2%,-2%,6%[38.3 µM],0,5,u
CN(C)c1ccc(Nc2nc(N)c([N+](=O)[O-])c(N3CCOCC3)n2)cc1,-10%,0%,27%,x,u,-42%
SMILES,HPGD block,12-hLO inh,IMPase Li inh,IMPase inh,PNC assembly inh,ALDH1A1 inh
Cc1cc2c(C)ccc(C)c2nc1SCC(=O)c1cccs1,-3%,4%,28%[38.3 µM],u,27,13%
O=C(CCCn1c(=O)[nH]c2cc(Cl)ccc2c1=O)NC1CCCCCCC1,-6%,7%,4%[38.3 µM],-6,-19,9%
C[C@@]12CCC(=O)C=C1CC[C@H]1C2[C@@H](O)C[C@]2(C)[C@@H]1CC[C@@]2(O)C(=O)CO (stereo partly drawn),-2%,x,x,x,x,6%[13.5 µM]
O=C(O)CCC/C=C\C[C@@H]1CO[C@H](C(F)(F)F)O[C@@H]1c1ccccc1O,-11%,-4%,12%,-7,x,11%
CCOC(=O)C1=C(N)OC2=C(C(=O)CCC2)C1c1cccnc1 (stereo not drawn),-13%,-1%,-10%[38.3 µM],-4,-120*,-4%
COc1ccc(-c2csc(NC(=S)NC(=O)c3cccs3)n2)cc1OC,x,x,20%,x,x,11µM*
CC(=O)Nc1ccc(OS(=O)(=O)c2ccc(C(C)(C)C)cc2)cc1,x,x,14%,x,x,13µM*
Cc1cc(Cl)c(S(=O)(=O)NC2CCCCC2)cc1OCC(=O)Nc1nncs1,-2%,-6%,15%,27,-119*,u
COc1ccccc1-c1n[nH]c(=S)o1,-25%,-1%,u,u,-14,u
Cn1c(=O)c2c(nc(N3CCCCC3)n2CCNC2=NCCC2)n(C)c1=O,2%,-1%,18%[38.3 µM],1[1.84 µM],14,7%
CCCN1C(=O)S/C(=C\c2ccc(N3CCOCC3)o2)C1=O,x,x,47%,x,x,0.22µM*
CCCn1c(=O)c2[nH]c(-c3ccccc3)nc2n(CCC)c1=O,-20%,-1%,-7%,1,x,-10%
COCCNC(=O)CSc1nc(-c2ccccc2)cs1,32µM*,-3%,-4%[38.3 µM],u,-13,0%
Cc1ccc(NC2=C(CC(=O)O)C(c3ccccc3)N(c3ccc(C)cc3)C2=O)cc1 (stereo not drawn),-15%,-9%,6%,4,50,u
CCOCCOC(=O)c1ccc(NC(=O)/C=C/c2ccc(OC)c(OC)c2)cc1,x,x,x,-2,x,x
CC1(C)CC(=O)C2=C(C1)NC(SCC(N)=O)=C(C#N)C21CCCCC1,-20%,-2%,6%[38.3 µM],1,11,u
COC(=O)c1c(NC(=O)CC2SC(N)=NC2=O)sc2c1CCC(C)C2 (stereo not drawn),-2%,0%,-6%,x,-28,13µM*
Oc1ccc(CNc2ccccc2)c2cccnc12,-3%,u,-7%[38.3 µM],-7,-30,10µM*
C=CCn1c(SCC(=O)NC(=O)NCCC)nnc1C1CCCCC1,-13%,3%,5%[38.3 µM],0,3,5.6µM*
